Data on nine compounds can be found in PubChem BioAssay (NCI).

A short description of experiment [1]: NCI Yeast Anticancer Drug Screen. Data for the rad50 strain (AID 155).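 Further: 0% = growth of vehicle-only cultures of the same strain.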 Conditions: S. cerevisiae rad50 strain growth inhibition, active compounds read high. A digest of the protocol:
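Cells are treated with compound, grown, and their growth is then scored against vehicle-only cultures of the same repair-deficient yeast strain.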

Experiment [2] is described as follows: NCI Yeast Anticancer Drug Screen. Data for the mec2-1 strain (AID 157). Particulars: S. cerevisiae mec2-1 strain, active compounds read high. The essentials: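 Vehicle-treated cultures served as reference for growth inhibition of compound-exposed mec2-1 yeast.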
The nature of experiment [3]: NCI Yeast Anticancer Drug Screen. Data for the sgs1 mgt1 strain (AID 161).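 Further: 0% = growth of cultures given vehicle only.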 Conditions: S. cerevisiae sgs1 mgt1 strain, active compounds read high. A digest of the protocol: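 Read-out: growth inhibition vs vehicle controls. Cells: mutant yeast strain deficient in DNA damage repair.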
Experiment [4] is described as follows: NCI Yeast Anticancer Drug Screen. Data for the cln2 rad14 strain (AID 165).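 Further: 0% = growth equal to vehicle treated cultures.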 Conditions: S. cerevisiae cln2 rad14 strain, active compounds read high. A digest of the protocol:
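Each compound was tested on cln2 rad14 yeast. Inhibition of growth was calculated against vehicle-exposed controls.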

Experiment [5] in a line: NCI Yeast Anticancer Drug Screen. Data for the bub3 strain (AID 167). Conditions: S. cerevisiae bub3 mutant strain, active compounds read high. The essentials:
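Part of a panel of yeast mutants defective in DNA damage repair or cell cycle regulation. Each strain is grown with compound, and inhibition is calculated relative to solvent-treated cultures.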

Experiment [6] can be described thus: NCI Yeast Anticancer Drug Screen. Data for the mlh1 rad18 strain (AID 175). Particulars: S. cerevisiae mlh1 rad18 strain growth inhibition, active compounds read high. The essentials: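 Vehicle-treated cultures served as the reference for growth inhibition in a yeast strain carrying DNA damage repair alterations exposed to each compound.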
Where [7] appears, read: at 5.0 µM (retest, dose inferred, filed as 0.5).
[8] abbreviates: at 50.0 µM (retest, dose inferred, filed as 5.0).

The structures appear in SMILES notation. This is part of a sample that, as a whole, favours compounds with a hit. Of some 79,000 tested, about 15% had one in any assay. Values without a mark were called inactive. Activity calls are given as the source filed them. No stated cut-off is given here; in the data, active means growth inhibition above about 70%; inactive means the rest.

As to `CC(=O)[O-].[Mn+3].[O-]c1ccc(Cl)cc1C=NCCN=Cc1cc(Cl)ccc1[O-]`, the growth inhibition in experiment [1] (setting [7]) is -2%; in experiment [1] (setting [8]), 92% (active); in experiment [1] (at 50.0 µM), 98.8% (active); in experiment [2] (setting [7]), -3%; in experiment [2] (setting [8]) it was 66%; in experiment [2] (at 50.0 µM), 98.5% (active). In addition, the growth inhibition in experiment [3] (setting [7]) was 6%; in experiment [3] (setting [8]) it was 87% (active); in experiment [3] (at 50.0 µM), 98.6% (active); in experiment [4] (setting [7]) it was 8%; in experiment [4] (setting [8]) it was 89% (active); in experiment [4] (at 50.0 µM), 89.2% (active). Also, the growth inhibition in experiment [5] (setting [7]) is 16%; in experiment [5] (setting [8]) it was 98% (active); in experiment [5] (at 50.0 µM), 98.2% (active); in experiment [6] (setting [7]), -1%; in experiment [6] (setting [8]), 93% (active); in experiment [6] (at 50.0 µM), 98.6% (active).

Take `Cc1ccc(N2CC3CC4(C)C=CC3(C2)O4)cc1` (configuration not stated): the growth inhibition was 6% in experiment [1] (setting [7]); 8% in experiment [1] (setting [8]); 76% (active) in experiment [1] (at 50.0 µM); -9% in experiment [2] (setting [7]); 1% in experiment [2] (setting [8]); 49.7% in experiment [2] (at 50.0 µM). In addition, the growth inhibition in experiment [3] (setting [7]) is 10%; in experiment [3] (setting [8]) it was 22%; in experiment [3] (at 50.0 µM), 79.8% (active); in experiment [4] (setting [7]) it was -22%; in experiment [4] (setting [8]), 10%; in experiment [4] (at 50.0 µM), -6.65%. The growth inhibition in experiment [5] (setting [7]) was 13%; in experiment [5] (setting [8]), -3%; in experiment [5] (at 50.0 µM) it was 89.5% (active); in experiment [6] (setting [7]), 30%; in experiment [6] (setting [8]) it was -1%; in experiment [6] (at 50.0 µM), 50.8%.

Regarding `CN(C)NC(=S)C(F)(F)F`, the growth inhibition in experiment [1] (setting [7]) was -1%; in experiment [1] (setting [8]), 87% (active); in experiment [1] (at 50.0 µM), 95.5% (active); in experiment [2] (setting [7]) it was 1%; in experiment [2] (setting [8]) it was 79% (active); in experiment [2] (at 50.0 µM), 56.7%. In addition, the growth inhibition in experiment [3] (setting [7]) is 0%; in experiment [3] (setting [8]), 84% (active); in experiment [3] (at 50.0 µM) it was 97.8% (active); in experiment [4] (setting [7]), -4%; in experiment [4] (setting [8]), 85% (active); in experiment [4] (at 50.0 µM), 44%. The growth inhibition in experiment [5] (setting [7]) is 0%; in experiment [5] (setting [8]), 85% (active); in experiment [5] (at 50.0 µM), 37.6%; in experiment [6] (setting [7]), -2%; in experiment [6] (setting [8]), 79% (active); in experiment [6] (at 50.0 µM), 77% (active).

For `CCCOC(=O)COc1ccccc1C(=O)OCCC`, the growth inhibition is 5% in experiment [1] (setting [7]); 10% in experiment [1] (setting [8]); -1.2% in experiment [1] (at 50.0 µM); 2% in experiment [2] (setting [7]); 7% in experiment [2] (setting [8]); -15.5% in experiment [2] (at 50.0 µM). Further, the growth inhibition in experiment [3] (setting [7]) is 0%; in experiment [3] (setting [8]), 11%; in experiment [3] (at 50.0 µM), 6%; in experiment [4] (setting [7]), 13%; in experiment [4] (setting [8]) it was 15%; in experiment [4] (at 50.0 µM), 14.9%. The growth inhibition in experiment [5] (setting [7]) is 10%; in experiment [5] (setting [8]), 44%; in experiment [5] (at 50.0 µM), 23.2%; in experiment [6] (setting [7]), 0%; in experiment [6] (setting [8]) it was 13%; in experiment [6] (at 50.0 µM), -11.4%.

`CCCCOC(=O)C(C)OC(=O)NNc1ccccc1` (configuration not stated): the growth inhibition in experiment [1] (setting [7]) is 10%; in experiment [1] (setting [8]), 51%; in experiment [1] (at 50.0 µM), 48.2%; in experiment [2] (setting [7]) it was 0%; in experiment [2] (setting [8]) it was 12%; in experiment [2] (at 50.0 µM), 36%. The growth inhibition is 1% in experiment [3] (setting [7]); 39% in experiment [3] (setting [8]); 36% in experiment [3] (at 50.0 µM); 7% in experiment [4] (setting [7]); 34% in experiment [4] (setting [8]); 36.7% in experiment [4] (at 50.0 µM). Moreover, the growth inhibition in experiment [5] (setting [7]) is 9%; in experiment [5] (setting [8]), 88% (active); in experiment [5] (at 50.0 µM), 99% (active); in experiment [6] (setting [7]), 6%; in experiment [6] (setting [8]), 87% (active); in experiment [6] (at 50.0 µM) it was 67%.

Regarding `CN(CCCN(CCO)CCO)C1CC(C)(C)N(O)C(C)(C)C1`, the growth inhibition was 16% in experiment [1] (setting [7]); -4% in experiment [1] (setting [8]); -4.5% in experiment [1] (at 50.0 µM); -1% in experiment [2] (setting [7]); 3% in experiment [2] (setting [8]); -9.7% in experiment [2] (at 50.0 µM). In addition, the growth inhibition in experiment [3] (setting [7]) was 7%; in experiment [3] (setting [8]) it was 10%; in experiment [3] (at 50.0 µM), -3.5%; in experiment [4] (setting [7]), -2%; in experiment [4] (setting [8]), 5%; in experiment [4] (at 50.0 µM), 14.7%. Also, the growth inhibition was -3% in experiment [5] (setting [7]); 2% in experiment [5] (setting [8]); -8.9% in experiment [5] (at 50.0 µM); 1% in experiment [6] (setting [7]); 9% in experiment [6] (setting [8]); 7.2% in experiment [6] (at 50.0 µM).

As for `Clc1ccc(/C=N\Nc2c3ccccc3nc3ccccc23)cc1Cl`, the growth inhibition in experiment [1] (setting [7]) is -5%; in experiment [1] (setting [8]), 25%; in experiment [1] (at 50.0 µM), 71% (active); in experiment [2] (setting [7]), 13%; in experiment [2] (setting [8]), 21%; in experiment [2] (at 50.0 µM), 14.6%. The growth inhibition in experiment [3] (setting [7]) is 1%; in experiment [3] (setting [8]), 38%; in experiment [3] (at 50.0 µM), 58.4%; in experiment [4] (setting [7]) it was -3%; in experiment [4] (setting [8]), 4%; in experiment [4] (at 50.0 µM) it was 11.9%. Besides, the growth inhibition in experiment [5] (setting [7]) was 13%; in experiment [5] (setting [8]), 44%; in experiment [5] (at 50.0 µM) it was 28.1%; in experiment [6] (setting [7]) it was 1%; in experiment [6] (setting [8]), 57%; in experiment [6] (at 50.0 µM) it was 61.8%.

In the case of `Nc1ncnc(N2CCOCC2)c1N`, the growth inhibition in experiment [1] (setting [7]) is -1%; in experiment [1] (setting [8]), -5%; in experiment [1] (at 50.0 µM), 11.7%; in experiment [2] (setting [7]) it was 0%; in experiment [2] (setting [8]), 0%; in experiment [2] (at 50.0 µM), 29.6%. For the same compound, the growth inhibition was 3% in experiment [3] (setting [7]); 0% in experiment [3] (setting [8]); 0.95% in experiment [3] (at 50.0 µM); -7% in experiment [4] (setting [7]); 2% in experiment [4] (setting [8]); 83.8% (active) in experiment [4] (at 50.0 µM). In addition, the growth inhibition in experiment [5] (setting [7]) was -3%; in experiment [5] (setting [8]) it was -2%; in experiment [5] (at 50.0 µM) it was -10.7%; in experiment [6] (setting [7]) it was -4%; in experiment [6] (setting [8]), -6%; in experiment [6] (at 50.0 µM), 83.5% (active).

For `COC(=O)c1ccc(C)cc1C1CN=NC12Cc1cccc(C)c1C2=O` (configuration not stated), the growth inhibition was 1% in experiment [1] (setting [7]); 9% in experiment [1] (setting [8]); 26.8% in experiment [1] (at 50.0 µM); -1% in experiment [2] (setting [7]); 10% in experiment [2] (setting [8]); 24.9% in experiment [2] (at 50.0 µM). Besides, the growth inhibition in experiment [3] (setting [7]) was 16%; in experiment [3] (setting [8]), 22%; in experiment [3] (at 50.0 µM), 8.65%; in experiment [4] (setting [7]) it was 5%; in experiment [4] (setting [8]), 10%; in experiment [4] (at 50.0 µM), 83.5% (active). The growth inhibition was -2% in experiment [5] (setting [7]); 23% in experiment [5] (setting [8]); 41.8% in experiment [5] (at 50.0 µM); -1% in experiment [6] (setting [7]); 6% in experiment [6] (setting [8]); 2.55% in experiment [6] (at 50.0 µM).
